SMILES strings stand for the structures. The panel holds about 83,000 compounds, 20% with a hit somewhere; the sample as a whole holds those more often.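 Interpretation: 100, growth as untreated; towards 0, rising growth inhibition; 0, no net growth; 0 to -100, cell death. Compounds scoring below 10 were considered active.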 Values without a mark were called inactive. Active and inactive are the calls of the source.

Results on 8 molecules are retold here after PubChem BioAssay (NCI).

Some test systems named below: NCI-H23 lung; NCI-H226 lung; NCI-H322M lung; NCI-H460 lung; HOP-92 NSCLC; NCI-H522 lung; A549/ATCC NSCLC; 786-0 renal; COLO 205 colon; DU-145 prostate; K-562 leukemia; MALME-3M melanoma; MDA-MB-231 breast; RXF 393 renal; SF-268 CNS; SF-295 CNS; SF-539 CNS; UACC-257 melanoma; M14 melanoma.
Experiment in all cases: NCI-60 one-dose screen, 48 h (100 = growth as untreated, 0 = no growth, -100 = all killed)
Conditions in all cases: 10 µM unless noted

With `COC(OC)c1ccccc1`, the growth was 105% in the test with NCI-H23 lung; 108% in the test on NCI-H226 lung; 103% in the test on NCI-H322M lung; 117% in the test on NCI-H460 lung; 79.6% with HOP-92 NSCLC; 101% in the test on NCI-H522 lung. For the same molecule, the growth was 103% in the test with A549/ATCC NSCLC; 95% in the test on 786-0 renal; 107% in the test on COLO 205 colon; 110% in the test with DU-145 prostate; 108% in the test on K-562 leukemia; 99.7% in the test with MALME-3M melanoma. In addition, the growth is 97% in the test with MDA-MB-231 breast; 101% in the test on RXF 393 renal; 104% in the test with SF-268 CNS; 112% with SF-295 CNS; 102% in the test with SF-539 CNS; 92.2% in the test with UACC-257 melanoma. Moreover, in the test with M14 melanoma, the growth was 101%.

As to `COc1cc(C2CC(c3ccc4c(c3)OCO4)=NN2C=O)cc(OC)c1OC` (centres undefined), the growth was 59.9% in the test with NCI-H23 lung; 58.3% in the test on NCI-H226 lung; 14.1% with NCI-H322M lung; 15.3% in the test with NCI-H460 lung; 74.6% in the test with HOP-92 NSCLC; -3.85% (active) in the test with NCI-H522 lung. The growth in the test on A549/ATCC NSCLC is 46.2%; in the test on 786-0 renal, 37.4%; with COLO 205 colon, 12.6%; in the test with DU-145 prostate, 31.7%; in the test on K-562 leukemia it was 17.6%; in the test with MALME-3M melanoma it was -3.87% (active). Further, the growth is 68% in the test on MDA-MB-231 breast; 45.7% in the test on RXF 393 renal; 44.8% with SF-268 CNS; -1.84% (active) in the test on SF-295 CNS; 65.3% in the test on UACC-257 melanoma; 26.7% with M14 melanoma.

As for `CCn1c2ccccc2c2cc(NC(=O)Nc3ccc([N+](=O)[O-])cc3C)ccc21`, the growth with NCI-H23 lung was 41.5%; in the test on NCI-H226 lung it was 74.9%; in the test with NCI-H322M lung, 77.8%; in the test on NCI-H460 lung, 19.5%; in the test on HOP-92 NSCLC it was 57.9%; in the test with NCI-H522 lung it was 9.7% (active). Also, the growth with A549/ATCC NSCLC is 31.5%; in the test on 786-0 renal it was 38.9%; in the test on COLO 205 colon, 29.9%; in the test on DU-145 prostate, 65.7%; in the test on K-562 leukemia, 8.55% (active); with MALME-3M melanoma it was 64.5%. For the same molecule, the growth was 29.3% in the test on MDA-MB-231 breast; -31.1% (active) in the test with RXF 393 renal; 64.9% in the test on SF-268 CNS; 13.1% with SF-295 CNS; 47% in the test with SF-539 CNS; 20% in the test on UACC-257 melanoma. For the same molecule, in the test with M14 melanoma, the growth was 32.6%.

Consider `CN1CCN(Cc2ccc(NC(=O)c3cncc(C#Cc4cnc(N)c5ccncc45)c3)cc2C(F)(F)F)CC1`, for which the growth in the test on NCI-H23 lung is 15.4%; in the test on NCI-H226 lung, -12.8% (active); with NCI-H322M lung, 20.4%; in the test with NCI-H460 lung, 8.86% (active); in the test on HOP-92 NSCLC, -22.5% (active); with NCI-H522 lung it was 24.4%. In addition, the growth with A549/ATCC NSCLC is 26.4%; with 786-0 renal, 35.3%; in the test with COLO 205 colon, -16.1% (active); in the test with DU-145 prostate it was 22.2%; with K-562 leukemia, -16.8% (active); in the test on MALME-3M melanoma it was -44.5% (active). Besides, the growth with MDA-MB-231 breast was -33.7% (active); in the test on RXF 393 renal, -30.1% (active); with SF-268 CNS, 24.5%; in the test on SF-295 CNS, 20.8%; with SF-539 CNS, -20.6% (active); in the test on UACC-257 melanoma, 23.8%. Also, the growth in the test on M14 melanoma was 2.43% (active).

With `CCN1CCN(c2nc(NNC(=O)c3ccccc3)nc(N3CCN(C(c4ccccc4)c4ccccc4)CC3)n2)CC1`, the growth in the test with NCI-H23 lung was 67.5%; in the test with NCI-H226 lung, 73%; in the test with NCI-H322M lung, 90.3%; in the test with NCI-H460 lung it was 3.33% (active); with HOP-92 NSCLC, 59.3%; in the test with NCI-H522 lung, 65.8%. In addition, the growth with A549/ATCC NSCLC was 54.2%; in the test on 786-0 renal, 66.4%; in the test with COLO 205 colon, -57% (active); in the test on DU-145 prostate, 71.9%; in the test with K-562 leukemia it was 9.4% (active); in the test with MALME-3M melanoma, 4.38% (active). The growth in the test with MDA-MB-231 breast was 71.7%; in the test on RXF 393 renal it was 59.7%; in the test on SF-268 CNS it was 76.9%; in the test on SF-295 CNS, 79.3%; in the test with SF-539 CNS, 73.1%; in the test with UACC-257 melanoma, 13.9%. Besides, in the test with M14 melanoma, the growth was 0.297% (active).

Turning to `Cn1ncc2c(Sc3ccc(Cl)cc3)ncnc21`, the growth with NCI-H23 lung was 93.6%; in the test on NCI-H226 lung, 108%; in the test with NCI-H322M lung it was 86.5%; in the test on NCI-H460 lung, 92.9%; in the test with HOP-92 NSCLC, 25.8%; with NCI-H522 lung it was 21.4%. Also, the growth was 93.1% in the test on A549/ATCC NSCLC; 98.8% with 786-0 renal; 90.8% with COLO 205 colon; 83% with DU-145 prostate; 78.1% in the test on K-562 leukemia; 69.9% with MALME-3M melanoma. Besides, the growth with MDA-MB-231 breast was 98.6%; in the test on RXF 393 renal it was 117%; in the test on SF-268 CNS, 57.8%; in the test on SF-295 CNS it was 96.8%; in the test on SF-539 CNS it was 92.2%; in the test with UACC-257 melanoma, 103%. The growth with M14 melanoma was 103%.

With `O=C(O)Cc1cccc(=O)c(O)c1C(=O)O`, the growth was 108% in the test with NCI-H23 lung; 111% in the test with NCI-H226 lung; 129% in the test on NCI-H322M lung; 124% with NCI-H460 lung; 103% with HOP-92 NSCLC; 106% in the test with NCI-H522 lung. Also, the growth with A549/ATCC NSCLC was 104%; with 786-0 renal, 100%; in the test with COLO 205 colon, 108%; with DU-145 prostate, 117%; in the test on MALME-3M melanoma it was 92.5%; with MDA-MB-231 breast, 110%. Also, the growth with RXF 393 renal is 112%; with SF-268 CNS it was 107%; with SF-295 CNS, 117%; with SF-539 CNS it was 110%; in the test with UACC-257 melanoma, 103%; in the test on M14 melanoma, 102%.

For `CCCOC(=O)n1cccc1`, the growth was 99% with NCI-H23 lung; 104% in the test on NCI-H226 lung; 135% with NCI-H322M lung; 110% in the test on NCI-H460 lung; 97% in the test on HOP-92 NSCLC; 112% in the test on NCI-H522 lung. Moreover, the growth is 96.8% in the test on A549/ATCC NSCLC; 98.5% with 786-0 renal; 107% in the test on COLO 205 colon; 108% with DU-145 prostate; 115% in the test with K-562 leukemia; 147% in the test with MALME-3M melanoma. For the same molecule, the growth in the test with MDA-MB-231 breast is 99%; in the test on RXF 393 renal, 102%; with SF-268 CNS it was 98.4%; in the test on SF-295 CNS, 122%; with UACC-257 melanoma, 102%; in the test on M14 melanoma, 101%.
